Results published in PubChem BioAssay (NCATS).
Values joined by “and” are separate entries in the source; they are usually repeats but may differ in a detail not shown here. Identical values can stand only once. Inconclusive results are not listed. More than one record can exist for a structure, and the calls need not agree. Active and inactive are the calls of the source. Calls follow the shape of the dose curve; as a rule, active = well fitted curve in the direction sought with a large enough effect; inconclusive = small, poorly fitted or top-dose-only effect, or another doubt; inactive = no such curve, though single readings can be large; an effect the other way counts as inactive or inconclusive.

Key:
[1] = target: Glutathione peroxidase 1 (Homo sapiens) (UniProt P07203); assay: Primary qHTS Assay for Inhibitors of Recombinant Selenoprotein Glutathione Peroxidase 1 (GPX1) (AID 1845191); also: nearly all actives have a fitted effect of over 65% in size; as to activity, negative = inhibition: % is scaled to controls: 0 for no effect and ±100 for the full control effect
Chain of Glutathione peroxidase 1 (Homo sapiens) (P07203 whole entry, looked up): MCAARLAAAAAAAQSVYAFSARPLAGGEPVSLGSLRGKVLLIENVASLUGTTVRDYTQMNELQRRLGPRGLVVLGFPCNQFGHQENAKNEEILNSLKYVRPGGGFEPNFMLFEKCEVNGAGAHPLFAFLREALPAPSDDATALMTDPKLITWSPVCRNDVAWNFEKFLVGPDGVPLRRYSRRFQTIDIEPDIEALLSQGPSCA
Summary of the method: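 Recombinant GPX1 (10 nM final) was preincubated with compound for 30 min at room temperature, then reacted with 1 mM GSH, 0.5 mM CHP, 0.5 mM NADPH and 100 nM glutathione reductase; NADPH fluorescence (340/450 nm) was read at 0 and 15 min.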

[2] = target: Phospholipid hydroperoxide glutathione peroxidase GPX4 (Homo sapiens) (UniProt P36969); assay: Primary qHTS Assay for Inhibitors of Recombinant Selenoprotein Glutathione Peroxidase 4 (GPX4) (AID 1845192); also: nearly all actives have a fitted effect of over 65% in size; also: potency is read from the fitted curve at half-maximal effect; as to activity change, negative = inhibition: series mostly up to about 50 µM; % is scaled to controls: 0 for no effect and ±100 for the full control effect
Chain of Phospholipid hydroperoxide glutathione peroxidase GPX4 (Homo sapiens) (P36969 whole entry, looked up): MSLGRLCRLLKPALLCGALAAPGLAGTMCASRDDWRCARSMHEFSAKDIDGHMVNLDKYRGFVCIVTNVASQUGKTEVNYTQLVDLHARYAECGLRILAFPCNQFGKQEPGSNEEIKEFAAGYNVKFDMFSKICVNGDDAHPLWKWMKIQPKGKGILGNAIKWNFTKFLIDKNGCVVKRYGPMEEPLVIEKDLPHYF
Summary of the method: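 GR-coupled readout: 100 nM GR, 1 mM GSH, 0.5 mM NADPH; NADPH fluorescence (ex 340/em 450 nm) read at t=0 and after 15 min RT. GPX4 200 nM, preincubated 30 min with compound; substrate 0.5 mM CHP.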

[3] = target: Luciferin 4-monooxygenase (Photinus pyralis) (UniProt P08659); assay: Primary firefly luciferase (FLuc) qHTS assay for identification of artifact compounds. (AID 1845220); also: nearly all actives have a fitted effect of over 60% in size; also: potency is read from the fitted curve at half-maximal effect;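 as to activity change, negative = inhibition: series mostly up to about 54 µM; plate controls were DMSO vehicle for no effect and no enzyme for full effect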
Summary of the method: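 In this counter-screen for luciferase artifacts, test compounds met substrate (10 uM each luciferin and ATP) before 10 nM enzyme started the reaction. Light output was measured 5 min later.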

[4] = Primary fluorescence-based thiol-reactive (MSTI) qHTS assay for identification of artifact compounds. (AID 1845221); also: nearly all actives have a fitted effect of over 65% in size; also: potency is read from the fitted curve at half-maximal effect;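 as to activity change, negative = thiol reactive: series mostly up to about 54 µM; thiol-reactive compounds lower the probe fluorescence signal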
Summary of the method: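 Compounds were incubated 1 h at room temperature in the dark with the MSTI probe (4 uM) in PBS pH 7.4, 2% DMSO. Signals were normalized between Acetyl-MSTI and MSTI.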

[5] = tested on: Nanoluciferase (engineered Oplophorus gracilirostris luciferase); assay: Primary Nanoluciferase (NLuc) qHTS assay for identification of artifact compounds. (AID 1845222);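 also: NLuc secreted into diluted conditioned medium of S16 cells; series mostly up to about 54 µM; 0% = DMSO and -100% = no enzyme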
Summary of the method: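 Using secreted nanoluciferase in S16 culture medium (0.22 um filtered, 1:55 dilution), compounds were preincubated 15 min at RT. Signal was generated with Nano-Glo reagent (1:100) over 5 min.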

[6] = Primary redox qHTS assay for identification of artifact compounds. (AID 1845223);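 also: 0% = DMSO and 100% = reference compound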
Summary of the method: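 Amplex Red (25 uM) and HRP (250 mU/mL) in HBSS, with compounds for 15 min, then 250 uM DTT for 30 min, room temperature, dark. Fluorescence 525/598 nm read; normalized to DMSO and 10 uM DA3003; Hill fit.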

CN1c2c(nc(N)[nH]c2=O)NC[C@@H]1CNc1ccc(C(=O)N[C@@H](CCC(=O)O)C(=O)O)cc1
inactive and 1.24 µM (active): Potency [2]
inactive: Potency [1] | Potency [3] | Potency [4] | Potency [5] | Potency [6]

COc1ccc(Sc2ccc(NC(=O)c3ccccc3Cl)cc2C#N)cc1
inactive: Potency [1] | Potency [2] | Potency [3] | Potency [4] | Potency [5] | Potency [6]

CCCCC1CCC(c2nc(-c3ccncc3)no2)CC1 (stereo not drawn)
inactive: Potency [1] | Potency [2] | Potency [3] | Potency [4] | Potency [5] | Potency [6]

COC(=O)/C=C/C=C/C(=O)OC1C=C2COC(=O)C2(O)C2(C)CCCC(C)(C)C12 (stereo not drawn)
inactive: Potency [1] | Potency [2] | Potency [3] | Potency [4] | Potency [5] | Potency [6]

COc1ccc(Oc2c(Cl)cnn(-c3cc(C)cc(C)c3)c2=O)cc1
inactive: Potency [1] | Potency [2] | Potency [3] | Potency [4] | Potency [5] | Potency [6]

CC(=O)OC1CC(C)(C(=O)O)CC2C3=CC(=O)C4C5(C)CCC(OC6OC(C(=O)O)C(O)C(O)C6OC6OC(C(=O)O)C(O)C(O)C6O)C(C)(C)C5CCC4(C)C3(C)CCC12C (stereo not drawn)
inactive: Potency [1] | Potency [2] | activity change, negative = inhibition [3] -10.2% [at 11.6 µM] | activity change, negative = thiol reactive [4] 9.23% [at 11.5 µM] | activity, negative = inhibition [5] -14.5% [at 11.6 µM] | redox activity (% of DA3003) [6] 5.43% [at 11.5 µM]

COc1ccc2c(NC(=O)Nc3cccc(C(F)(F)F)n3)ccnc2c1
inactive: Potency [1] | Potency [2] | Potency [3] | Potency [4] | Potency [5] | Potency [6]

CC(C)[C@@H](c1ccc(C(F)(F)F)cc1CN(Cc1cc(C(F)(F)F)cc(C(F)(F)F)c1)c1nnn(C)n1)N1CCC(C(=O)O)CC1
inactive: Potency [1] | Potency [2] | Potency [3] | Potency [4] | Potency [5] | Potency [6]

Cc1cc(C)nc(SCC(=O)Nc2ncc(Cc3cccc4ccccc34)s2)n1
inactive: Potency [1] | Potency [2] | Potency [3] | Potency [4] | Potency [5] | Potency [6]

C[C@H]1[C@H](/C=C/c2ccc(-c3ccccc3C#N)cn2)[C@@H]2[C@@H](C)OC(=O)[C@@H]2C[C@@H]1C
inactive: Potency [1] | Potency [2] | Potency [3] | Potency [4] | Potency [5] | Potency [6]

COCCNCc1ccc(-c2cc3nccc(Oc4ccc(NC(=O)C5(C(=O)Nc6ccc(F)cc6)CC5)cc4F)c3s2)nc1
inactive: Potency [1] | Potency [2] | Potency [3] | Potency [4] | Potency [5] | Potency [6]

C/C(=C/CO)CCC1C(C)CCC2C(C)(C)CCCC12C (stereo not drawn)
inactive: Potency [1] | Potency [2] | Potency [3] | Potency [4] | Potency [5] | Potency [6]

Cc1cccc(CC(=O)N2CCc3c2ccc(-c2cn(C)c4ncnc(N)c24)c3F)n1
inactive: Potency [1] | Potency [2] | Potency [3] | Potency [4] | Potency [5] | Potency [6]

CCOc1cc(C(C)(C)C)ccc1C1=NC(C)(c2ccc(Cl)cc2)C(C)(c2ccc(Cl)cc2)N1C(=O)N1CCN(CCCS(C)(=O)=O)CC1 (stereo not drawn)
inactive: Potency [1] | Potency [2] | Potency [3] | Potency [4] | Potency [5] | Potency [6]

CC(=O)O[C@@H]1[C@H](O[C@@H]2O[C@@H](CO)[C@H](O)[C@H]2O)[C@@H](O[C@@H]2O[C@@H](C)[C@H](O[C@@H]3OC[C@@H](O)[C@H](O)[C@H]3O)[C@@H](O)[C@H]2O)[C@H](OC(=O)[C@]23CCC(C)(C)C[C@H]2C2=CCC4[C@@]5(C)CC[C@H](O[C@@H]6O[C@H](C(=O)O)[C@@H](O)[C@H](O)[C@H]6O[C@@H]6O[C@H](CO)[C@H](O)[C@H](O)[C@H]6O)[C@@](C)(C=O)C5CC[C@@]4(C)[C@]2(C)C[C@H]3O)O[C@@H]1C (stereo partly drawn)
inactive: outcome [1] inactive [at 9.52 µM] | activity change, negative = inhibition [2] -0.242% [at 9.73 µM] | outcome [3] inactive [at 11.6 µM] | activity change, negative = thiol reactive [4] 435% [at 11.5 µM] | activity, negative = inhibition [5] 0% [at 11.6 µM] | redox activity (% of DA3003) [6] 9.67% [at 11.5 µM]

C=C1C(=O)OC2/C=C(\CO)CC/C=C(\C=O)C(O)C(OC(=O)C(C)CC)C12 (stereo not drawn)
active: Potency [4] 14.7 µM
inactive: Potency [1] | Potency [2] | Potency [3] | Potency [5] | Potency [6]

CN(C)C(=O)COC(=O)c1cc(-c2ccc(C3CCNCC3)cc2)c2ccc(-c3ccc(C(F)(F)F)cc3)cc2c1
inactive: Potency [1] | Potency [2] | Potency [3] | Potency [4] | Potency [5] | Potency [6]

CC12CCC(OC3OC(CO)C(O)C(O)C3OC3OC(CO)C(O)C(O)C3O)CC1CCC1C2CCC2(C)/C(=C3/COC(=O)C3)CCC12O (stereo not drawn)
inactive: Potency [1] | Potency [2] | Potency [3] | Potency [4] | Potency [5] | Potency [6]

O=C(C(Cc1cccc(C(F)(F)F)c1)NS(=O)(=O)c1cc(F)c2c(c1)CCNC2)N1CCCC1 (stereo not drawn)
inactive: Potency [1] | Potency [2] | Potency [3] | Potency [4] | Potency [5] | Potency [6]

Cc1ccc(C(C)C)c(O[C@@H]2O[C@H](CO)[C@@H](O)[C@H](O)[C@H]2O)c1
inactive: Potency [1] | Potency [2] | Potency [3] | Potency [5] | Potency [6]
active: Potency [4] 10.4 µM

Cn1c(=O)c(F)c(Nc2ccc(I)cc2F)c2c(=O)n(CC(O)CO)cnc21 (stereo not drawn)
inactive: Potency [1] | Potency [2] | Potency [3] | Potency [4] | Potency [5] | Potency [6]

CC(C)(C)C1CCN(C(=O)n2ncc(C(O)(c3ccccc3)c3ccccc3)n2)CC1
inactive: Potency [1] | Potency [2] | Potency [3] | Potency [4] | Potency [5] | Potency [6]

Cc1ccc(-c2cn3c4c(sc3n2)CCCC4)cc1
active: Potency [3] 0.19 µM
inactive: Potency [1] | Potency [2] | Potency [4] | Potency [5] | Potency [6]
